Inconclusive results are not listed. Unmarked numbers belong to inactive results. Activity calls are given as the source filed them. Calls come from the whole dose curve; as a rule, active = well fitted cell-killing curve with a large enough effect; inconclusive = small, poorly fitted or top-dose-only effect, or effect the other way; inactive = no such curve, though single readings can be large or run the other way.
% is set by controls: 0 for no effect and ±100 for the full control effect; potency is the fitted concentration of half-maximal effect.

The nature of this assay: qHTS of pediatric cancer cell lines to identify multiple opportunities for drug repurposing: Confirmatory screen for RD cells (AID 1347124).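 Note: cells exposed to compound for 48 h before viability readout; nearly all actives have a fitted effect of over 65% in size.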 The following applies: RD rhabdomyosarcoma cell viability; series mostly up to 45.9 µM; activity change, negative = cytotoxic: at the top concentration. From the text: Drug repurposing or repositioning has been offered as a strategy for drug development in oncology programs. This approach has special potential for childhood cancers and other rare or orphan diseases, where the expected return on new drug development has been a disincentive to pharmaceuticals.
In this project we exploit the poly-pharmacology of drugs to discover new indications via phenotypic screening of a panel of 19 well-characterized cell lines derived from solid tumors seen in children and adolescents. The goal is to identify approved drugs with previously unrecognized anticancer properties that has the potential to reveal new mechanisms and biological processes involved in carcinogenesis or drug resistance. We employed a titration-based paradigm (quantitative high-throughput screening or qHTS), where all compounds were tested at multiple concentrations for their effect on cell viability. Concentration-response curves (CRCs) were derived directly from the primary screen, and both potency and efficacy values were used to identify compounds with robust bioactivity profiles. We screened the NIH Chemical Genomics Center (NCGC) Pharmaceutical Collection (NPC) and Mechanism Interrogation Plate (MIPE) small molecule collections of approved and investigational compounds against these cell lines; and measured metabolically active cells after 48 hours of compound treatment as a proxy for cell viability.
Assay Submitter: Nathalia J. Martinez, National Center for Advancing Translational Sciences, National Institutes of Health, Rockville, MD, USA; email: natalia.martinez@nih.gov
[1] Shen, M et al. Quantitative high-throughput phenotypic screening of pediatric cancer cell lines identifies multiple opportunities for drug repurposing. Oncotarget 2017 Dec 19;9(4):4758-4772. PMID 29435139.
The cells were obtained from University of North Carolina (UNC), Pediatric Preclinical Testing Program (PPT), and Coriell Institute (CI).
qHTS cell viability assay:
Cells were assayed in growth media at a density of 500-1,000 cells/well. Five microliters of cells were dispensed into 1,536-well, white, solid-bottom, TC-treated plates (Greiner Bio One) using a multidrop dispenser and incubated at 37 degrees C, 5% CO2, under a humidified atmosphere for 5 hours. Twenty-three nanoliters of compounds and controls (neutral control DMSO or positive control bortezomib at final concentration of 2.3 µM) were subsequently transferred by Kalypsys pintool. For primary screens, the MIPE collection was tested at 11-point dilutions (final concentrations range from 0.78 nM to 46 µM) and the NPC collection at 8-point dilutions (final concentrations range from 0.59 nM to 46 µM). Compounds tested in follow-up screens were assayed at 11-point dilutions. Cells were incubated for 48 hours, followed by addition of 3 µL of CellTiter-Glo (Promega). After a 15 min incubation at room temperature, samples were analyzed for luminescence intensity using a ViewLux High-throughput CCD imager equipped with clear filters.
For orientation: qHTS replaces the single test concentration by a dilution series.
In the case of `COC(=O)Nc1nc2ccc(Sc3ccccc3)cc2[nH]1`, the Potency is 2080 nM (active).
Take `CCOC(=O)c1ccc(C#Cc2ccc3c(c2)C(C)(C)CCS3)nc1`: the “activity change, negative = cytotoxic” value was 8.34%.
`CNS(=O)(=O)CCc1ccc2[nH]cc(C3CCN(C)CC3)c2c1`: the “activity change, negative = cytotoxic” value was 1.2%.
For the compound `CS(=O)(=O)c1ccc([C@@H](O)[C@@H](CO)NC(=O)C(Cl)Cl)cc1`, the “activity change, negative = cytotoxic” value is 18.7%.
As for `COc1cc2nc(N3CCCN(C)CC3)nc(NC3CCN(Cc4ccccc4)CC3)c2cc1OC`, the Potency was 657 nM (active).
Turning to `CC(C)NCC(O)c1ccc(NS(C)(=O)=O)cc1` (stereo not given), the “activity change, negative = cytotoxic” value is 10.4%.
Consider `CCOC(=O)[C@H](CCc1ccccc1)N[C@H]1CS[C@H](c2cccs2)CN(CC(=O)O)C1=O`, for which the “activity change, negative = cytotoxic” value is 7.75%.
For the compound `Oc1c(Cl)cc(Cl)c2cccnc12`, the Potency was 13100 nM (active).
Take `S=P(N1CC1)(N1CC1)N1CC1`: the “activity change, negative = cytotoxic” value is 6.78%.
As for `Nc1[nH]c(=O)ncc1F`, the “activity change, negative = cytotoxic” value is 8.36%.
As for `CCC(=O)O[C@]1(C(=O)CCl)[C@@H](C)C[C@H]2[C@@H]3CCC4=CC(=O)C=C[C@]4(C)[C@@]3(F)[C@@H](O)C[C@@]21C`, the “activity change, negative = cytotoxic” value is 8.77%.
Turning to `COC(=O)Nc1nc2ccc(S(=O)c3ccccc3)cc2[nH]1` (stereo not given), the Potency was 2610 nM (active).
Turning to `CNNCc1ccc(C(=O)NC(C)C)cc1`, the “activity change, negative = cytotoxic” value was 19.2%.
As for `COc1cc([C@@H]2c3cc4c(cc3[C@H](O)[C@H]3COC(=O)[C@H]23)OCO4)cc(OC)c1OC`, the Potency was 41.4 nM (active).
Take `Nc1nc(F)nc2c1ncn2[C@@H]1O[C@H](CO)[C@@H](O)[C@@H]1O`: the Potency is 1650 nM (active).
Consider `CCCCOc1ccc(CC(=O)NO)cc1`, for which the “activity change, negative = cytotoxic” value was -16.9%.
Still for that read-out and setting: with `C[C@@H](CN1CC(=O)NC(=O)C1)N1CC(=O)NC(=O)C1` the figure was 6.38%; with `Cn1nnc2c(C(N)=O)ncn2c1=O`, 9.28%.
Consider `O=C(NCC1CN(c2ccc(N3CCOCC3=O)cc2)C(=O)O1)c1ccc(Cl)s1` (stereo not given), for which the “activity change, negative = cytotoxic” value is 12.8%.
`CC1CC2C3CCC4=CC(=O)C=C[C@]4(C)[C@@]3(F)[C@@H](O)C[C@]2(C)[C@@]1(O)C(=O)CO` (stereo not given in full): the “activity change, negative = cytotoxic” value is 7.57%.
As to `COc1ccc(C(=O)CC(=O)c2ccc(C(C)(C)C)cc2)cc1`, the “activity change, negative = cytotoxic” value was 9.15%.
On to `COc1nc(N)nc2c1ncn2[C@@H]1O[C@H](CO)[C@@H](O)[C@@H]1O`, for which the “activity change, negative = cytotoxic” value was 13.1%.
For the compound `O=NN(CCCl)C(=O)NC1CCCCC1`, the “activity change, negative = cytotoxic” value is 9.91%.
For the compound `CC(C)(C)C(=O)OCOP(=O)(COCCn1cnc2c(N)ncnc21)OCOC(=O)C(C)(C)C`, the “activity change, negative = cytotoxic” value is -11.5%.
`CN(C)c1ccc(C(=C2C=CC(=[N+](C)C)C=C2)c2ccc(N(C)C)cc2)cc1`: the Potency is 928 nM (active).
Take `Cc1cccc(N(C)C(=S)Oc2ccc3ccccc3c2)c1`: the “activity change, negative = cytotoxic” value is 14.4%.
The same measure, in the same setting: to `Nc1nc(N)nc(-c2cc(Cl)ccc2Cl)n1` belongs 9.71% [at 97.2 µM]; to `CC(C)(C#N)c1cc(Cn2cncn2)cc(C(C)(C)C#N)c1`, 8.27%; to `CC(C(=O)O)c1ccc2c(c1)CC(=O)c1ccccc1S2` (stereo not given), -8.93%.
On to `NC(=O)c1cccnc1`, for which the “activity change, negative = cytotoxic” value was 2.96%.

Source of the values: PubChem BioAssay (NCATS).
